Measurements published in PubChem BioAssay AID2113 (National Center for Advancing Translational Sciences (NCATS), 2009).
Values joined by “and” are separate entries in the source; they are usually repeats but may differ in a detail not shown here. Equal entries are not always repeated. Records with an inconclusive call do not appear. Active and inactive are the calls of the source. The call rests on the fitted dose curve; in most records, active means well fitted curve in either direction with a large enough effect; inconclusive means small, poorly fitted or top-dose-only effect; inactive means no such curve, though single readings can be large or run the other way.

What follows are compounds tested against Lysosomal alpha-glucosidase (Homo sapiens) (UniProt P10253) (assay: Confirmation of Inhibitors and Activators of Human alpha-Glucosidase From Spleen Homogenate). Settings: alpha-glucosidase enzyme activity; series mostly up to 60.5 µM.
Method in brief: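 Compounds titrated against spleen-homogenate alpha-glucosidase, pH 5.0, 1 mM 4-MU-glucoside substrate, 37 C for 40 min. Fluorescence after pH 10 stop, normalised to no-enzyme and enzyme controls; Hill-equation AC50.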
Potency means the concentration at half of the fitted maximal effect.
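Wherever Potency is given: fluorescence of 4-methylumbelliferone released from a fluorogenic glucopyranoside substrate at pH 5.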

Potency, inactive:
COc1cccc2cc(-c3nc(-c4ccc(C)cc4)c(C)s3)c(=O)oc12
Cc1sc(-c2cc3c(ccc4ccccc43)oc2=O)nc1-c1ccccc1
Cn1c2c(c(=O)n(C)c1=O)CN(CCCN1CCOCC1)CN2
CCOC(=O)CCc1cccc2c1CCC2=O
CC1CCc2nc(-c3cc4c(ccc5ccccc54)oc3=O)sc2C1 (stereo not given)
CCc1sc(-c2cc3ccccc3oc2=O)nc1-c1ccccc1
CN1CC=C2C(C#N)=C(N)C(C#N)(C#N)[C@H](c3cccc(Cl)c3)C2C1 (stereo not given in full)
CN(C(=O)N1CCN(S(=O)(=O)c2ccccc2)CC1)c1ccccc1
CCCCn1c(CN2CCN(c3cccc(Cl)c3)CC2)nc2c1c(=O)n(C)c(=O)n2C
COc1ccc(Cc2nnc(NC(=O)CSc3ccc(Cl)cc3)s2)cc1
O=S(=O)(c1cccnc1)N1CCOCC1
COc1cc2cc(CN(Cc3nnnn3Cc3ccccc3)CC3CCCO3)c(=O)[nH]c2cc1OC (stereo not given)

Potency, active:
O=C1Cc2cc(S(=O)(=O)N3CCN(c4ccc([N+](=O)[O-])cc4)CC3)ccc2N1 3.66 µM [inhibitor]
CC(=O)c1ccc(N2CCN(S(=O)(=O)c3ccc4c(c3)CC(=O)N4)CC2)cc1 1.03 µM [inhibitor] and 520 nM [inhibitor] and 2.06 µM [inhibitor]
COc1ccc(CCn2c3c(c(=O)[nH]c2=S)CN(c2ccccc2)CN3)cc1OC 8.91 µM
